Assay results taken from PubChem BioAssay.

Tested on: XIP peptide (Xip251-270)
Experiment: compounds binding XIP fragment 251-270 – biochemical, small-molecule microarray, fluorescence 635/667 nm, 0.5 µg/mL protein, primary screen (AID 1183)
Settings: fluorescence 635 nm, higher = more signal

Question: How did the composite z-score turn out when `COCOc1ccc(Br)cc1C(=O)C=Cc1ccc2c(c1)OCO2` was run?
Answer: 0.627

Question: For `CCOC(=O)CCN1C(=O)[C@H]2[C@H]3[C@H](O)[C@H](O)CC(=NNC(=O)OCc4ccccc4)[C@H]3CC[C@H]2C1=O`, which composite z-score is on record?
Answer: -0.0907

Question: How did the composite z-score turn out when `COc1cccc([C@H]2Oc3ccc(OC)cc3C(=NOCC[C@@H]3C=C[C@H](OC(C)=O)[C@@H](COC(C)=O)O3)[C@@H]2O)c1` was run?
Answer: 0.206

Question: `CC1(C)O[C@H]2OC([C@H](O)CON3C(=O)c4ccccc4C3=O)[C@H](O)[C@H]2O1` (stereo partly drawn) was tested. Which composite z-score did it give?
Answer: 0.291

Question: How did the composite z-score turn out when `CC(C)=CCCC(C)=CCON=C1[C@H]2CCn3c(=O)n(-c4ccccc4)c(=O)n3[C@H]2[C@H](O)[C@@H]2O[C@H]12` was run?
Answer: 0.598

Question: How did the composite z-score turn out when `CCOC(=O)CCN1C(=O)[C@H]2[C@H]3[C@H](O)[C@H](O)CC(=NNC(=O)OCc4ccc(OC)cc4)[C@H]3CC[C@H]2C1=O` was run?
Answer: 0.277

Question: `COc1ccc(COC(=O)NN=C2C[C@@H](O)[C@@H](O)[C@@H]3[C@@H]4C(=O)N([C@@H](C)c5ccccc5)C(=O)[C@@H]4CC[C@@H]23)cc1` was tested. Which composite z-score did it give?
Answer: 0.0452

Question: How did the composite z-score turn out when `CCOC(=O)[C@H](Cc1ccccc1)NC(=O)CCC1CC(OC(=O)NCc2cccc3ccccc23)CC2(CCCC(COC(=O)NCCc3ccc(Cl)cc3)O2)O1` (stereo partly drawn) was run?
Answer: 0.568

Question: `CCN1C(=O)[C@H]2[C@H]3[C@H](O)[C@H](O)CC(=NNC(=O)OCc4ccccc4)[C@H]3CC[C@H]2C1=O` was tested. Which composite z-score did it give?
Answer: 0.129

Question: How did the composite z-score turn out when `COC(=O)[C@H](C)NC(=O)CCC1CC(OC(=O)NCCc2ccc(F)cc2)CC2(CCCC(COC(=O)NCC3CCCCC3)O2)O1` (stereo partly drawn) was run?
Answer: 0.526

Question: With `CCN1C(C)=C(C(=O)OC)[C@@H](c2ccccc2)N2C(=O)[C@](O)(C(=O)OC)CC(C(C)=O)=C12` as the compound, how does the composite z-score read?
Answer: -0.218

Question: Which composite z-score does the source give for `O=C1C[C@H](c2ccccc2)[C@H](c2ccc(Br)cc2)O1` here?
Answer: -0.0581

Question: For `CCOC(=O)[C@H](CC(C)C)NC(=O)CCC1CC(OC(=O)NCCc2ccc(F)cc2)CC2(CCCC(COC(=O)NCc3cccc(C(F)(F)F)c3)O2)O1` (stereo partly drawn), which composite z-score is on record?
Answer: 0.575

Question: For `COc1ccc(COC(=O)NN=C2C[C@@H](O)[C@@H](O)[C@@H]3[C@@H]4C(=O)N(c5cccc(Oc6ccccc6)c5)C(=O)[C@@H]4CC[C@H]23)cc1`, which composite z-score is on record?
Answer: -0.255

Question: With `Cc1ccc2[nH]c3nc(CCCn4ccnc4-c4ccccc4)nnc3c2c1` as the compound, how does the composite z-score read?
Answer: 0.623

Question: With `C[C@@H]1CC[C@H]2C(=O)OC(Cc3ccccc3)CN2[C@H]1c1ccc(Br)cc1` (stereo partly drawn) as the compound, how does the composite z-score read?
Answer: 0.276

Question: How did the composite z-score turn out when `CN1CCc2nc(-c3ccccc3)c(-c3ccccc3)cc2C1` was run?
Answer: 0.0309

Question: How did the composite z-score turn out when `CC(C)=NOC(C)CN1CCCCc2nc(C)c(C)cc21` (stereo not drawn) was run?
Answer: 0.208

Question: `CC(=O)OC[C@H]1O[C@H](CCON=C(C)C)C=C[C@@H]1OC(C)=O` was tested. Which composite z-score did it give?
Answer: 0.0795

Question: For `COc1ccc(COC(=O)NN=C2C[C@@H](O)[C@@H](O)[C@@H]3[C@@H]4C(=O)N([C@@H](C)c5ccccc5)C(=O)[C@@H]4CC[C@H]23)cc1`, which composite z-score is on record?
Answer: -0.273

Question: With `COC(=O)[C@H](C)NC(=O)CCC1CC(OC(=O)NCCc2ccc(F)cc2)CC2(CCCC(COC(=O)NCCc3ccccc3OC)O2)O1` (stereo partly drawn) as the compound, how does the composite z-score read?
Answer: 0.341

Question: With `CC(CCN1CCCc2nc(C)c(C)cc21)=NOC[C@@H](O)COCc1ccco1` as the compound, how does the composite z-score read?
Answer: 0.831

Question: For `COc1ccc(OC[C@@H]2CC3[C@@H](c4ccc(Br)cc4)[C@H](C)CC[C@H]3C(=O)O2)cc1` (stereo partly drawn), which composite z-score is on record?
Answer: 0.659

Question: Which composite z-score does the source give for `CCN1C(=O)[C@H]2[C@@H]3C(=CC[C@H]2C1=O)C(=O)[C@H]1O[C@H]1[C@H]3O` here?
Answer: 0.568

Question: Which composite z-score does the source give for `CC(CCN1CCCCc2nc(C)c(C)cc21)=NOC[C@@H](O)[C@H]1O[C@@H]2OC(C)(C)O[C@@H]2[C@H]1O` here?
Answer: 0.698

Question: Which composite z-score does the source give for `C=CCOCC1CN2[C@@H](CC[C@@H](C)[C@@H]2c2ccc(Br)cc2)C(=O)O1` (stereo partly drawn) here?
Answer: -0.104

Question: For `CO[C@H]1COC(=O)CCC[C@H](C)[C@H](OC)COC(=O)CC=C[C@@H]1C`, which composite z-score is on record?
Answer: 0.0648

Question: For `CC(=O)OC[C@H]1O[C@H](CC=NO[C@H](C)c2cn([C@@H]3COC[C@H]3O)nn2)C=C[C@@H]1OC(C)=O`, which composite z-score is on record?
Answer: 0.644

Question: For `COc1ccc2c(c1)O[C@@H](c1cccc(C(F)(F)F)c1)[C@H](O)C2=O`, which composite z-score is on record?
Answer: -0.233

Question: Which composite z-score does the source give for `CCOC(=O)[C@H](CC(C)C)NC(=O)CCC1CC(OC(=O)NCc2ccc3c(c2)OCO3)CC2(CCCC(COC(=O)NCCc3ccc(Cl)cc3)O2)O1` (stereo partly drawn) here?
Answer: 0.137

Question: `C=CC[C@@H]1C=C[C@H](Oc2ccc(C)cc2)[C@@H](COC(=O)NCc2cccc3ccccc23)O1` was tested. Which composite z-score did it give?
Answer: 0.427

Question: With `CCCCOC(OCCCC)C(O)CSc1ccc2ccccc2c1` (stereo not drawn) as the compound, how does the composite z-score read?
Answer: 0.198

Question: For `COC(=O)CC=C[C@@H](C)[C@@H](C=NOC[C@@H](O)[C@H]1O[C@@H]2OC(C)(C)O[C@@H]2[C@H]1O)OC`, which composite z-score is on record?
Answer: -0.0618
